In PubChem BioAssay (Tox21):
A number with no mark means an inactive call. Records with an inconclusive call do not appear. A call without a number means that no potency is given here. Calls of active or inactive are those of the source. Unless noted, calls follow the shape of the dose curve; as a rule, active = well fitted curve in the direction sought with a large enough effect in the repeat runs; inconclusive = weak or mixed curves; inactive = no such curve, though single readings can be large; an effect the other way counts as inactive or inconclusive.

Key:
[1] = qHTS assay to identify small molecule agonists of the TGF-beta/Smad signaling pathway - cell viability counter screen (AID 1346829); also: top concentration of the series differs between compounds; nearly all actives have a fitted effect of over 45% in size
Procedure, shortened: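 HEK 293T SBE-bla line, 5 hr compound exposure at 37 C, multiplexed CellTiter-Glo viability read by luminescence.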

[2] = qHTS assay to identify small molecule agonists of the TGF-beta/Smad signaling pathway (AID 1346859; active = well fitted activation curve with a large enough effect in the signal ratio in the repeat runs, not every such curve was filed as active; the % refers to the signal ratio; also: series mostly up to about 77 µM)
Procedure, shortened: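 Stable Smad binding element-beta-lactamase HEK 293T cells; 5 hr compound exposure at 37 C under 5% CO2; 2 hr room-temperature substrate step; fluorescence excited at 405 nm, collected at 460 nm and 530 nm.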

[3] = target: Thyrotropin-releasing hormone receptor (Homo sapiens) (UniProt P34981); assay: qHTS assay to identify small molecule antagonists of the thyrotropin-releasing hormone receptor (TRHR) signaling pathway (AID 1346877; active = well fitted inhibition curve with a large enough effect in the repeat runs, not every such curve was filed as active; also: series mostly up to about 51 µM)
Procedure, shortened: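 Kinetic fluorescence (3 min, 1 s resolution) following stimulation with TRH at 1 nM final; HEK293 cells bearing human TRHR; 5 min compound preincubation at RT; concentration-response over 15 points, triplicates.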

[4] = target: Thyrotropin-releasing hormone receptor (Homo sapiens) (UniProt P34981); assay: qHTS assay to identify small molecule agonists of the thyrotropin-releasing hormone receptor (TRHR) signaling pathway (AID 1346891; calls by dose curve;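 also: HEK293 cells expressing TRHR with calcium dye readout; series mostly up to about 58 µM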)
Procedure, shortened: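 In 1536-format, 1500 TRHR-Hek293 cells per well grew 18 h, took up calcium dye for 2 h at 37 °C, received compound, and were read kinetically; 15-point titrations, triplicates.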

[5] = Caspase-3/7 induction in CHO-K1 cells by small molecules, qHTS cell viability counter screen (AID 1346979); also: nearly all actives have a fitted effect of over 35% in size; also: potency is read from the fitted curve at half-maximal effect
Procedure, shortened: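 To flag cytotoxic compounds, treated CHO-K1 wild-type cells were given CellTiter-Fluor at 16hr and read fluorescently after 1hr at 37C; the caspase-3/7 luminescence was measured in these same wells.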

[6] = Caspase-3/7 induction in CHO-K1 cells by small molecules, qHTS assay (AID 1346980); also: nearly all actives have a fitted effect of over 15% in size
Procedure, shortened: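 Wild-type CHO-K1 cells exposed to compounds for 17hr at 37 C, 5% CO2. Caspase-3/7 activity then measured by Caspase-Glo 3/7 luminescence after 30min at room temperature.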

[7] = Caspase-3/7 induction in HepG2 cells by small molecules, qHTS cell viability counter screen (AID 1346981); also: series mostly up to about 92 µM; nearly all actives have a fitted effect of over 30% in size
Procedure, shortened: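 In this quantitative HTS counter screen, compounds delivered in DMSO were left on unmodified HepG2 cells for 16 hr at 37 C. Viability was then determined fluorometrically with CellTiter-Fluor, in parallel with caspase-3/7 induction in the same wells.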

[8] = target: Nuclear receptor subfamily 1 group I member 2 (Homo sapiens) (UniProt O75469); assay: Human pregnane X receptor (PXR) small molecule agonists, qHTS assay (AID 1346982); also: nearly all actives have a fitted effect of over 35% in size; also: potency is read from the fitted curve at half-maximal effect
Procedure, shortened: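 Reporter HepG2 cells expressing PXR-Luc are cultured in charcoal-stripped FBS (5%), treated with compounds for 24 hr at 37 C, and assayed by ONE-Glo luminescence after 30 min at room temperature.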

[9] = target: Cytochrome P450 2D6 (Homo sapiens) (UniProt P10635); assay: Cytochrome P450 Family 2 Subfamily D Member 6 (CYP2D6) small molecule antagonists: luciferase reporter qHTS assay (AID 1671196); also: nearly all actives have a fitted effect of over 50% in size; also: potency is read from the fitted curve at half-maximal effect
Procedure, shortened: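 Test chemicals meet CYP2D6 plus proluciferin substrate (10 min, RT); NADPH regenerating solution then drives turnover for 1 h. Detection reagent halts the reaction; luminescence measured after 20 min.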

[10] = target: Cytochrome P450 2C19 (Homo sapiens) (UniProt P33261); assay: Cytochrome P450 Family 2 Subfamily C Member 19 (CYP2C19) small molecule antagonists: luciferase reporter qHTS assay (AID 1671197); also: nearly all actives have a fitted effect of over 65% in size; also: potency is read from the fitted curve at half-maximal effect
Procedure, shortened: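 First, compounds are pinned into enzyme-substrate mix and held 10 min at room temperature. Second, NADPH regeneration solution is added and plates incubate 1 h at 37C. Third, detection reagent is added and luminescence read after 20 min.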

[11] = target: Cytochrome P450 2C9 (Homo sapiens) (UniProt P11712); assay: Cytochrome P450 Family 2 Subfamily C Member 9 (CYP2C9) small molecule antagonists: luciferase reporter qHTS assay (AID 1671198); also: nearly all actives have a fitted effect of over 50% in size; also: potency is read from the fitted curve at half-maximal effect
Procedure, shortened: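 P450-Glo proluciferin substrate with CYP2C9 enzyme; 10 min RT preincubation, then NADPH regeneration 1 h at 37C; luciferin detection reagent 20 min RT, luminescence in relative luminescence units.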

[12] = target: Voltage-gated inwardly rectifying potassium channel KCNH2 (Homo sapiens) (UniProt Q12809); assay: Human Ether-a-go-go-Related Gene (hERG) channel small molecule antagonists: fluorescence cell-based qHTS assay (AID 1671200);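 also: hERG-expressing U2OS cells given a thallium stimulus after FluxOR II dye loading; series mostly up to about 77 µM; nearly all actives have a fitted effect of over 50% in size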
Procedure, shortened: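 Measured: Tl+ flux via fluorescence (480/540 nm) in hERG-expressing U2OS cells after 1 h dye loading at room temperature.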

[13] = target: Cytochrome P450 3A4 (Homo sapiens) (UniProt P08684); assay: Cytochrome P450 Family 3 Subfamily A Member 4 (CYP3A4) small molecule antagonists: luciferase reporter qHTS assay (AID 1671201); also: series mostly up to about 120 µM; nearly all actives have a fitted effect of over 50% in size
Procedure, shortened: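 Setup: enzyme-substrate mix, compound pin transfer, 10 min RT. Reaction: NADPH regeneration solution, 1 h RT. Readout: detection reagent stops turnover, luminescence measured after 20 min, expressed in relative luminescence units.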

[14] = Caspase-3/7 induction in HepG2 cells by small molecules, qHTS assay (AID 1346978); also: nearly all actives have a fitted effect of over 15% in size
Procedure, shortened: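 Wild-type HepG2 cells, 2,000/well, settled 5 hr at 37 C and 5% CO2, then compound-treated for 17 hr; caspase-3/7 activity read by luminescent Caspase-Glo 3/7 after 30 min at room temperature.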

[15] = target: Nuclear receptor subfamily 1 group I member 2 (Rattus norvegicus) (UniProt Q9R1A7); assay: Rat pregnane X receptor (rPXR) activation by small molecules, qHTS assay (AID 1346983); details: rPXR luciferase reporter cells, One-Glo luminescence, 24 h; max activation: hits give high values; also: nearly all actives have a fitted effect of over 20% in size
Procedure, shortened: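 Cell-based rPXR activation assay: rPXR cells, 2,000 per well, rested 5hr at 37 C, then exposed to compounds in DMSO for 24 hr at 37 C. Luciferase activity read by One-Glo luminescence after 30 min at room temperature.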

[16] = target: Nuclear receptor subfamily 1 group I member 2 (Homo sapiens) (UniProt O75469); assay: CYP3A4 induction through human pregnane X receptor (PXR) by small molecules, qHTS assay (AID 1346984); also: nearly all actives have a fitted effect of over 40% in size
Procedure, shortened: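 Induction measured in HepG2-based DPX-2 cells co-expressing human PXR and a CYP3A4 promoter-driven luciferase. After a 24-hour compound exposure, cells received CYP3A4 luciferin substrate at 3uM final for 3 hours, and light output was then recorded.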

[17] = target: Nuclear receptor subfamily 1 group I member 2 (Homo sapiens) (UniProt O75469); assay: Human pregnane X receptor (PXR) activation by small molecules, qHTS assay (AID 1346985); also: nearly all actives have a fitted effect of over 40% in size
Procedure, shortened: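 DPX-2 cells (HepG2 co-transfected with a PXR response element and a CYP3A4-promoter luciferase construct) were seeded at 2,000 per well, rested 5 hr at 37C, then exposed to DMSO-dissolved compounds for 24 hr. Activation was read as luciferase luminescence.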

[18] = target: Cytochrome P450 1A2 (Homo sapiens) (UniProt P05177); assay: Cytochrome P450 Family 1 Subfamily A Member 2 (CYP1A2) small molecule antagonists: luciferase reporter qHTS assay (AID 1671199); also: nearly all actives have a fitted effect of over 50% in size; also: potency is read from the fitted curve at half-maximal effect
Procedure, shortened: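 Steps: enzyme-substrate mix dispensed; test compounds and furafylline control pinned in; 10 min room temperature; NADPH regeneration solution added, 1 h; reaction stopped with luciferin detection reagent; luminescence read after 20 min.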

[19] = Human pregnane X receptor (PXR) small molecule agonists, qHTS cell viability counter screen (AID 1346977); also: nearly all actives have a fitted effect of over 50% in size
Procedure, shortened: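 Readout is CellTiter-Fluor fluorescence from PXR-Luc HepG2 cells. Plated cells rested 5hr, then were treated with compounds for 24hr at 37C and 5% CO2, with reagent present during the last hour.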

Sequence of Nuclear receptor subfamily 1 group I member 2 (Rattus norvegicus) (Q9R1A7 whole entry, looked up): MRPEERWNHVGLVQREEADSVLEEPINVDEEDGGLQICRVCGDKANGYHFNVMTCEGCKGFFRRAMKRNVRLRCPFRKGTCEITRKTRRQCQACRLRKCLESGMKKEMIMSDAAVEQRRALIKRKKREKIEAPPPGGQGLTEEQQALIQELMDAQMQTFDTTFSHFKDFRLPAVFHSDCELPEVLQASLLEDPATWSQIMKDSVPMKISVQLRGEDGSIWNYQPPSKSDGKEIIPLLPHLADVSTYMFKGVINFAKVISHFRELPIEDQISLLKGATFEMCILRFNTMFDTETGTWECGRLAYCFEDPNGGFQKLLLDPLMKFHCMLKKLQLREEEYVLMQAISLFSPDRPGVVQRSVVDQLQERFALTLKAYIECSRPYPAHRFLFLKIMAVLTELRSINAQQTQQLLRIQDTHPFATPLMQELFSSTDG
Sequence of Cytochrome P450 3A4 (Homo sapiens) (P08684 whole entry, looked up): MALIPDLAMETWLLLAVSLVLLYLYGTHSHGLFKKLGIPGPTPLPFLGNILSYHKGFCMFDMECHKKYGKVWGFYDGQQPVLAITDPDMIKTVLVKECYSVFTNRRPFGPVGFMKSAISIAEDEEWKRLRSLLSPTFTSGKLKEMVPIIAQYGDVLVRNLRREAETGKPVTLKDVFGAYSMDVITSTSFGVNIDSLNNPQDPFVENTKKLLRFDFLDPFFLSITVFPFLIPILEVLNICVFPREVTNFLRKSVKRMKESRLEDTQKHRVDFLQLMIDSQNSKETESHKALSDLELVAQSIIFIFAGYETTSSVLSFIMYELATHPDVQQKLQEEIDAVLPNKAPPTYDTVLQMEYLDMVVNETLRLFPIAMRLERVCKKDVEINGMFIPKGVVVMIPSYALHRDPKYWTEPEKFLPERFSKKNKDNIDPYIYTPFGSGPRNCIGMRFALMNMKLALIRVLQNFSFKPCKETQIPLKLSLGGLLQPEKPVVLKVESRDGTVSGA
Sequence of Cytochrome P450 2C19 (Homo sapiens) (P33261 whole entry, looked up): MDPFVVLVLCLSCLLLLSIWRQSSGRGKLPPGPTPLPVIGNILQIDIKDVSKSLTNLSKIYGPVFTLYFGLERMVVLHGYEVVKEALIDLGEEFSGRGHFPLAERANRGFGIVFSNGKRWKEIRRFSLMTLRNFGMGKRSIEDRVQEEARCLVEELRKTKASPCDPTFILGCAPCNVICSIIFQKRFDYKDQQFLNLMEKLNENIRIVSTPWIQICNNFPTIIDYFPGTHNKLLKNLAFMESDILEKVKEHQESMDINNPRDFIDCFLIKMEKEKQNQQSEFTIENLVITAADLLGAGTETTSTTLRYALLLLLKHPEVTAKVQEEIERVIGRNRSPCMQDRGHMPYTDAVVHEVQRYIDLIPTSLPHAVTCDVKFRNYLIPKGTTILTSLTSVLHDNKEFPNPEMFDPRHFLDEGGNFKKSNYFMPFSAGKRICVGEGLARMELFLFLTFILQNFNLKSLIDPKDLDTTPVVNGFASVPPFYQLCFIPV
Sequence of Cytochrome P450 2D6 (Homo sapiens) (P10635 whole entry, looked up): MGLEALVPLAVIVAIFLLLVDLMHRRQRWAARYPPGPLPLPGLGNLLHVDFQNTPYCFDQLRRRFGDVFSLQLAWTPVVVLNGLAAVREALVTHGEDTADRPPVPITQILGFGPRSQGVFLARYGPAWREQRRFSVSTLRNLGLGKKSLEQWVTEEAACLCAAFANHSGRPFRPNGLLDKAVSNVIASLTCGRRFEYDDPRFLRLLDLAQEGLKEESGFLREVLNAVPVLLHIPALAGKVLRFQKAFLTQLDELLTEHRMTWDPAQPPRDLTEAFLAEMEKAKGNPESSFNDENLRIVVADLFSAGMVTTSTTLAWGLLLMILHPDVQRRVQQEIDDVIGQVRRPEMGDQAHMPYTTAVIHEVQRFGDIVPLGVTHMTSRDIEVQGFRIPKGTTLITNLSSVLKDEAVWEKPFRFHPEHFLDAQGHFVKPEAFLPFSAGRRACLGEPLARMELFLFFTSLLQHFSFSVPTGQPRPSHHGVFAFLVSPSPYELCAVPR
Sequence of Voltage-gated inwardly rectifying potassium channel KCNH2 (Homo sapiens) (Q12809 whole entry, looked up): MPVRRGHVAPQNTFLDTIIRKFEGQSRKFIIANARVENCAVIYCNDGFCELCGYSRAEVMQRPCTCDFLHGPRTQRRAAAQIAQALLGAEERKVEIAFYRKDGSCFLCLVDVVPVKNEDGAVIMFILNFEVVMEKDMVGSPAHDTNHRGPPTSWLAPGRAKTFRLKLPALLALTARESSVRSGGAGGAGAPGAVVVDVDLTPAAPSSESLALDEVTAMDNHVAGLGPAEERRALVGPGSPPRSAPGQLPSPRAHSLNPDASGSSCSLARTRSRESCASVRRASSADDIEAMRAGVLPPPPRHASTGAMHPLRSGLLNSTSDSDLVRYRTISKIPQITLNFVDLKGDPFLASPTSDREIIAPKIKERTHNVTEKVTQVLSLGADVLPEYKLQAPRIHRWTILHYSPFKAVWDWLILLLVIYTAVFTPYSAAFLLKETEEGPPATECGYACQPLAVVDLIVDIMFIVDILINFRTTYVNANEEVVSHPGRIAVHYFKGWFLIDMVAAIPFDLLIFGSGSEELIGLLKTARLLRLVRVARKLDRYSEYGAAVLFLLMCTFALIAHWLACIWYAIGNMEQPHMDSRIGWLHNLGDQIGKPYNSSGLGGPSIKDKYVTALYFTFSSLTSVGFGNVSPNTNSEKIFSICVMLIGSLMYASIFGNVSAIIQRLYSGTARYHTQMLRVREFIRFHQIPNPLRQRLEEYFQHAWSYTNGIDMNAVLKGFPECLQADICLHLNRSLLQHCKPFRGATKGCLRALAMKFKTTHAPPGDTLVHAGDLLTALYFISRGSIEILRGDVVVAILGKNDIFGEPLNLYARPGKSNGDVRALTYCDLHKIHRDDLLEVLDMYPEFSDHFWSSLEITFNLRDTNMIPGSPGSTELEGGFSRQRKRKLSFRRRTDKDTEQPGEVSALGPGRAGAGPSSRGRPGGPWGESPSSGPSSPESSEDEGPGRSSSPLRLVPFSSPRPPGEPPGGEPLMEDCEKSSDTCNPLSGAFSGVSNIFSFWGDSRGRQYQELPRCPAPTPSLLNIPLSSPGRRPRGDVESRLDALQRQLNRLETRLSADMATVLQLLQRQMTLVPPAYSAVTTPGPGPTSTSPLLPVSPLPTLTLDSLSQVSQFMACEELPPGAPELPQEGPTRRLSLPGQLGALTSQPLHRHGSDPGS
Sequence of Cytochrome P450 1A2 (Homo sapiens) (P05177 whole entry, looked up): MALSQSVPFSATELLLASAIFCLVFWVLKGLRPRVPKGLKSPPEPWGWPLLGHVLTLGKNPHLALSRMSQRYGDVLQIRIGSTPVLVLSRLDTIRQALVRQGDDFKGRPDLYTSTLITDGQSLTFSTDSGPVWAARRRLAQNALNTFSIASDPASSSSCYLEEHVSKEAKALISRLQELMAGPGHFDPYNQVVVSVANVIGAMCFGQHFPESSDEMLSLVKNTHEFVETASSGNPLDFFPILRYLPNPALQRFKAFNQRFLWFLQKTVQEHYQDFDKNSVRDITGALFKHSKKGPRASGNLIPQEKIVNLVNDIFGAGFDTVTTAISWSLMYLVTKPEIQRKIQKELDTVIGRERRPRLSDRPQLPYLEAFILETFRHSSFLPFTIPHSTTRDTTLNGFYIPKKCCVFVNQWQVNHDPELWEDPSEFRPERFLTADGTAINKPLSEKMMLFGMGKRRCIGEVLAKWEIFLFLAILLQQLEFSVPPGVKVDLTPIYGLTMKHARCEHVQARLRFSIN
Sequence of Cytochrome P450 2C9 (Homo sapiens) (P11712 whole entry, looked up): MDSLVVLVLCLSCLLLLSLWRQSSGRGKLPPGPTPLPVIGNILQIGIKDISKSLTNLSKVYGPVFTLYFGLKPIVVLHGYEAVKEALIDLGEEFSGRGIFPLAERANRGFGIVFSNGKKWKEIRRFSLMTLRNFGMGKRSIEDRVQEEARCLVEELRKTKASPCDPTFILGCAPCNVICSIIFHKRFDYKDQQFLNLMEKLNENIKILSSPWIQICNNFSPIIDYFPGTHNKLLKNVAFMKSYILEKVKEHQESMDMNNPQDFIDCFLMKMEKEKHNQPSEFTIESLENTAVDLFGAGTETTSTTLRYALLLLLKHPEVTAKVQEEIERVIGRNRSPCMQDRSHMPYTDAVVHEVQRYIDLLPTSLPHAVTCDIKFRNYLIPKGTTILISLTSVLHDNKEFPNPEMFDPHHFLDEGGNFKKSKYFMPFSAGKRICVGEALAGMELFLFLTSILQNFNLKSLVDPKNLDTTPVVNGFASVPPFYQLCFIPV
Sequence of Thyrotropin-releasing hormone receptor (Homo sapiens) (P34981 whole entry, looked up): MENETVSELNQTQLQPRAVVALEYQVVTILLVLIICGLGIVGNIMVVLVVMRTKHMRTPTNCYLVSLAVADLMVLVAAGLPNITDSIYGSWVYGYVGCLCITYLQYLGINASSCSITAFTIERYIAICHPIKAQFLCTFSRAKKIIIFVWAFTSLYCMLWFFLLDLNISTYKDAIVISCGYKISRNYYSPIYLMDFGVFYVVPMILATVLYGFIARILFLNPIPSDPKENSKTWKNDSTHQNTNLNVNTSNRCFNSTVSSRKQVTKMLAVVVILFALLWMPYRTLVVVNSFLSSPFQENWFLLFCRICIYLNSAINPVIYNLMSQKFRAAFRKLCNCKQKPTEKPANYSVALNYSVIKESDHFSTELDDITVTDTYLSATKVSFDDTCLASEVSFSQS
Sequence of Nuclear receptor subfamily 1 group I member 2 (Homo sapiens) (O75469 whole entry, looked up): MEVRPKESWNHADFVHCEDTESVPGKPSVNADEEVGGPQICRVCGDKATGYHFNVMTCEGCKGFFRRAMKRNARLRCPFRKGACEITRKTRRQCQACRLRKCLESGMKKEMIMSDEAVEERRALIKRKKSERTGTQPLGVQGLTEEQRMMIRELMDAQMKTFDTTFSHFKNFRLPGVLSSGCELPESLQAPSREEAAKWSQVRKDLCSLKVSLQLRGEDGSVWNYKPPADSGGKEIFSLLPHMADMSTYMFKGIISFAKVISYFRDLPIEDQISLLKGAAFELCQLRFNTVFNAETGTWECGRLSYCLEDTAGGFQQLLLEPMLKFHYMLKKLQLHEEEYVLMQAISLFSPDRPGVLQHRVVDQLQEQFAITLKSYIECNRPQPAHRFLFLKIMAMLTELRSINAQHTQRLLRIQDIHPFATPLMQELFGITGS

SMILES | outcome [1] | outcome [2] | outcome [3] | Potency [4] | Potency [5] | outcome [6] | outcome [7] | Potency [8] | Potency [9] | Potency [10] | Potency [11] | Potency [12] | Potency [13] | outcome [14] | max activation [15] | outcome [16] | outcome [17] | Potency [18] | outcome [19]
CC(=O)OC1CCC(C(C)(C)C)CC1 (centres undefined) | inactive | inactive | inactive | inactive | inactive | inactive | inactive | inactive | inactive | inactive | inactive | inactive | inactive | – | – | – | – | – | –
COc1cnc(NS(=O)(=O)c2ccc(N)cc2)nc1 | inactive | inactive | inactive | inactive | inactive | inactive | inactive | inactive | inactive | – | inactive | inactive | inactive | inactive | -1.37% | inactive | inactive | inactive | –
CCCCOCCCC | inactive | inactive | inactive | inactive | inactive | – | – | inactive | – | inactive | inactive | inactive | inactive | – | – | – | – | – | inactive
COCCCOc1cc(C[C@@H](C[C@H](N)[C@@H](O)C[C@H](C(=O)NCC(C)(C)C(N)=O)C(C)C)C(C)C)ccc1OC | inactive | inactive | inactive | – | inactive | inactive | inactive | inactive | – | inactive | inactive | inactive | – | inactive | – | – | – | – | inactive
O=C(CCBr)N1CCN(C(=O)CCBr)CC1 | inactive | inactive | inactive | inactive | inactive | inactive | – | inactive | – | inactive | inactive | inactive | inactive | – | -2.92% | inactive | inactive | – | inactive
C[Si](C)(C)O[Si](O)(O)O | inactive | inactive | inactive | inactive | inactive | inactive | inactive | inactive | inactive | – | inactive | inactive | inactive | inactive | – | – | – | inactive | –
CCCCCCCCCCCCCC(=O)OCC | inactive | inactive | inactive | inactive | inactive | inactive | – | inactive | inactive | inactive | inactive | inactive | inactive | inactive | – | – | – | – | –
c1coc(Cn2cccc2)c1 | inactive | inactive | inactive | – | inactive | inactive | inactive | inactive | inactive | inactive | inactive | inactive | inactive | inactive | – | – | – | inactive | inactive
CCOC(=O)CC(C(C)=O)C(C)=O | inactive | inactive | inactive | – | inactive | inactive | inactive | inactive | inactive | inactive | inactive | inactive | inactive | inactive | – | – | – | inactive | inactive
Cc1nc2ccc(Cl)cc2[nH]1 | inactive | inactive | inactive | inactive | 17.2 µM (active) | – | – | 12.2 µM (active) | 31.7 µM (active) | 39.8 µM (active) | inactive | inactive | – | – | – | – | – | 2.82 µM (active) | –
CC(C)(C)c1ccc(C(=O)CCCCl)cc1 | inactive | inactive | inactive | – | inactive | inactive | inactive | 26.6 µM (active) | inactive | inactive | inactive | inactive | inactive | inactive | – | – | – | 12.3 µM (active) | inactive
COc1cc(NS(=O)(=O)c2ccc(N)cc2)ncn1 | inactive | inactive | inactive | inactive | inactive | inactive | inactive | – | – | inactive | – | inactive | inactive | inactive | -2.45% | – | – | – | –
CCc1ncc(C)[nH]1 | inactive | inactive | inactive | – | inactive | inactive | inactive | inactive | inactive | inactive | inactive | inactive | – | inactive | – | – | – | – | inactive
NNC(=O)OCc1ccccc1 | inactive | inactive | inactive | inactive | inactive | – | inactive | 54.5 µM (active) | inactive | – | 56.4 µM (active) | inactive | inactive | – | – | – | – | 15.9 µM (active) | inactive
